Most compounds without a hit are left out; they make up all but 1.9% or so of the library.
MLL CXXC-DNA inh – inhibitors of human MLL CXXC domain-DNA interaction; 0.037% of 290,000 active; Potency, µM (highest dose often 115 µM), actives largely listed as inhibitors; MLL-CXXC / FITC-HOXA9 DNA fluorescence polarization; AID 2662; Q03164; active = well fitted inhibition curve with a large enough effect in the polarisation, with a control signal flat, not every such curve was filed as active; inconclusive = small, poorly fitted or top-dose-only effect, or effect the other way, or a change in a side signal; inactive = no such curve, though single readings can be large or run the other way; the % refers to the polarisation
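Steps: dispense CXXC domain solution (7 uM) → pin compounds or unlabeled HOX-A9 DNA control → 5 min ambient → add FLSN-HOX-A9 solution (50 nM) → spin → 30 min ambient → fluorescence polarization. Tris pH 7.5/NaCl/DTT/BSA buffer.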
PINK1 modulator – PINK1 expression modulation | PINK1 immunofluorescence, high-content cytometry, 24 h | Potency, µM (titrated, usually from 76.6 µM), actives largely listed as activators | 0.2% of 410,000 active | AID 624263; active = well fitted activation curve with a large enough effect; inconclusive = small, poorly fitted or top-dose-only effect; cell line not stated here; note: nearly all actives have a fitted effect of over 65% in size
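Stable cell line treated 24 h with compounds at 5 concentrations (CCCP controls), then fixed and immunostained for PINK1 plus nuclear and cell stains; PINK1 immunofluorescence quantified by laser-scanning microplate cytometry.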
Menin-MLL FL inh – inhibitors of human menin-MLL interaction, wild-type MLL peptide; AID 1766; 290,000 tested, under 10 active; FP activity change, % at 61.4 µM; Fluorescence polarization, fluorescein-MLL peptide displacement from menin; active = well fitted curve in the direction sought with a large enough effect in the polarisation, not every such curve was filed as active; inconclusive = small, poorly fitted or top-dose-only effect, or effect the other way, or a change in a side signal; inactive = no such curve, though single readings can be large or run the other way; the % refers to the polarisation
Menin-MLL TR inh – displaces Texas Red mutant MLL peptide from human menin | Menin + Texas Red MLL mutant peptide, fluorescence polarization | Potency, µM (top dose mostly 61.6 µM), hits mostly inhibitors | 0.23% of 270,000 active; active = well fitted inhibition curve with a large enough effect in the polarisation, with a control signal flat, not every such curve was filed as active; inconclusive = small, poorly fitted or top-dose-only effect, or effect the other way, or a change in a side signal; inactive = no such curve, though single readings can be large or run the other way; the % refers to the polarisation
Target sequence (O00255 whole entry, looked up): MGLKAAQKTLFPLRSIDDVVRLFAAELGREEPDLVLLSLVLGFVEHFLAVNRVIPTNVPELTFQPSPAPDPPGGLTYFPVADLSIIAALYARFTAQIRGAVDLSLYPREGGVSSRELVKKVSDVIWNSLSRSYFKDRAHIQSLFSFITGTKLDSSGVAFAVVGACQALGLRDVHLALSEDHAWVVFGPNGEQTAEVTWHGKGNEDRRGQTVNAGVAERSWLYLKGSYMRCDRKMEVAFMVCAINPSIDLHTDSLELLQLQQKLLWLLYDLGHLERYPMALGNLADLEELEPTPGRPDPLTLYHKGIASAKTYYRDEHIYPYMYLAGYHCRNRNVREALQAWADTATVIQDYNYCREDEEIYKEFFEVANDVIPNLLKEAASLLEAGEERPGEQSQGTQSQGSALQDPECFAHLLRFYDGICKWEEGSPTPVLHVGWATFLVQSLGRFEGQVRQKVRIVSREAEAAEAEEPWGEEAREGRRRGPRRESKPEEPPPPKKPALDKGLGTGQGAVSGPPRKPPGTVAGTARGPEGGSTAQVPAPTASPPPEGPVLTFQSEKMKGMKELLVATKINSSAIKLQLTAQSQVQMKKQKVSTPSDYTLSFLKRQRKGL
ClpP mod – qHTS Assay for Activators of ClpP; purified B. subtilis ClpP, FRET peptide cleavage, 20 min; 1.9% of 340,000 active; AID 651965, 2013; Potency, µM (doses to about 57.5 µM); active = well fitted falling curve with a large enough effect; inconclusive = small, poorly fitted or top-dose-only effect; inactive = no such curve, though single readings can be large or run the other way; note: the source files actives as falling curves though it sought activators and does not explain the sign; nearly all actives have a fitted effect of over 65% in size
Target sequence (P80244 whole entry, looked up): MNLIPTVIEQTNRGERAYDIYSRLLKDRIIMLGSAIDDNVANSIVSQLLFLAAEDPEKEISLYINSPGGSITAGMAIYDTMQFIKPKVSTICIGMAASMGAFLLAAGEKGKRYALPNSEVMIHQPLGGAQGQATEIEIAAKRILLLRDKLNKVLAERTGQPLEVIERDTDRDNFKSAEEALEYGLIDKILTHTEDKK
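ClpP 10 microg/mL final, pH 8 Tris/KCl buffer with BSA, glycerol, Tween-20; compound pinned in; FRET-FV substrate; RT 20 min; Ex320/Em430; ΔFRET vs ADEP 5.8 microM, DMSO, no enzyme.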
Epigenetic derep – epigenetic control regulation, reporter derepression; murine LDR cells, GFP reporter derepression, 30 h; Potency, µM (highest dose often 53.9 µM), actives largely listed as activators; 0.2% of 280,000 active; AID 1865; active = well fitted activation curve with a large enough effect; inconclusive = small, poorly fitted or top-dose-only effect; note: nearly all actives have a fitted effect of over 60% in size
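GFP-positive cell count by laser-scanning cytometry (objects 20–120 um) after 30 h, 37 C compound exposure of murine LDR cells; reporter is CMV-GFP integrated at a silenced locus, inducible by HDAC or DNMT inhibitors.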
Of the large screens only hits and unclear results are named; the others gave an inactive call.

O=C(CCN1C(=O)C2C3C=CC(C3)C2C1=O)N1CCN(c2ccccn2)CC1 (configuration not stated)	ClpP mod 16µM
N=c1oc2cc(O)ccc2cc1C(=O)Nc1ccc(F)cc1	MLL CXXC-DNA inh inconclusive, PINK1 modulator 14.1µM, Menin-MLL FL inh inconclusive, Menin-MLL TR inh inconclusive (no result: Epigenetic derep)
O=c1c2ccccc2[nH]c(=S)n1CCc1ccccc1	ClpP mod 7.08µM
CN(C)C1CCN(CCCOc2ccc(-c3ccc(C#N)cc3)cc2)C1 (configuration not stated)	none (no result: MLL CXXC-DNA inh, PINK1 modulator, ClpP mod, Epigenetic derep)
COc1nc(-c2ccccc2)ccc1-c1noc(-c2cccs2)n1	ClpP mod 20µM (no result: MLL CXXC-DNA inh, Menin-MLL FL inh, Menin-MLL TR inh, Epigenetic derep)
Cc1sc(NC(=S)NC(=O)CCc2ccccc2)c(C(N)=O)c1C	ClpP mod 28µM
COc1ccc2ccccc2c1CN1CCOc2ccc(CN3CCN(CCO)CC3)cc2C1	none (no result: MLL CXXC-DNA inh, Menin-MLL FL inh, Menin-MLL TR inh, ClpP mod, Epigenetic derep)
O=C1/C(=C/c2ccc(O)c([N+](=O)[O-])c2)SC(=S)N1Cc1ccccc1	PINK1 modulator 32µM, Menin-MLL TR inh inconclusive (no result: ClpP mod)
COc1cc2c3nnc(-c4ccc(F)cc4)c-3cn(Cc3ccccc3F)c2cc1OC	MLL CXXC-DNA inh inconclusive, PINK1 modulator inconclusive, Menin-MLL FL inh inconclusive, Epigenetic derep 6.3µM (no result: ClpP mod)
COc1nc(-c2ccccc2)ccc1-c1noc(-c2ccco2)n1	ClpP mod 32µM
Cc1ccc(NC(=O)/C=C/c2ccc([N+](=O)[O-])s2)c(C)c1	MLL CXXC-DNA inh inconclusive, PINK1 modulator inconclusive, Menin-MLL FL inh inconclusive, Menin-MLL TR inh inconclusive
CN(C)c1ccc(NC2=C([N+](=O)[O-])CS(=O)(=O)C2)cc1	Epigenetic derep 16µM (no result: Menin-MLL TR inh)
COc1ccc(C(=O)n2cc(C(=O)c3cc(C)ccc3O)cn2)cc1	none
CCCC(=O)NC(=S)Nc1ccc(N2CCN(C(=O)c3cccs3)CC2)cc1	none
CCOC(=O)c1[nH]c2ccccc2c1NC(=O)CCN1CCN(C(=O)OCC)CC1	ClpP mod 22µM
CSc1cccc(NC(=O)Cn2c3ncccc3c(=O)n2-c2ccc(C)cc2)c1	ClpP mod 25µM (no result: MLL CXXC-DNA inh, Menin-MLL FL inh, Menin-MLL TR inh)
COc1ccc(C(=O)N2CCCCC2c2cc(C(=O)Nc3cccc(C#N)c3)no2)cc1 (configuration not stated)	none (no result: MLL CXXC-DNA inh, Menin-MLL FL inh, Menin-MLL TR inh, Epigenetic derep)
COc1ccc2oc(C(=O)OCC(=O)N3CCN(C(C)=O)CC3)c(C)c2c1	ClpP mod 25µM (no result: MLL CXXC-DNA inh, Menin-MLL FL inh, Menin-MLL TR inh, Epigenetic derep)
O=C(CN1CCc2ccccc2C1)Nc1ccccc1C(=O)NC1CC1	none (no result: MLL CXXC-DNA inh, Menin-MLL FL inh, Menin-MLL TR inh, Epigenetic derep)
OC(c1cccnc1)c1ccc2c(c1)CN(Cc1ccc(-c3ccccc3Cl)o1)CCO2 (configuration not stated)	none (no result: MLL CXXC-DNA inh, Menin-MLL FL inh, Menin-MLL TR inh, ClpP mod, Epigenetic derep)
COc1ccccc1CN1CCC2(CCC(CNC(=O)c3ccccc3N(C)C)O2)CC1 (configuration not stated)	none (no result: MLL CXXC-DNA inh, Menin-MLL FL inh, Menin-MLL TR inh, ClpP mod, Epigenetic derep)
COC(=O)C1=C(C(=O)OC)[C@@H]2N(Cc3ccccc3)c3ccccc3[C@@]23C[C@@H](C(=O)OC)N(S(=O)(=O)c2ccc(C#N)cc2)C3=N1	none (no result: MLL CXXC-DNA inh, PINK1 modulator, ClpP mod, Epigenetic derep)
O=C1/C(=C\c2cccc([N+](=O)[O-])c2O)SC(=S)N1Cc1ccccc1	PINK1 modulator inconclusive, Menin-MLL TR inh inconclusive (no result: Epigenetic derep)
COc1cccc(CCNc2ncnc3sc(C(=O)N4CCOCC4)c(C)c23)c1	none (no result: MLL CXXC-DNA inh, Menin-MLL FL inh, Menin-MLL TR inh, ClpP mod, Epigenetic derep)
Cc1nn(C)c(C(=O)N/N=C/c2cccc3ccccc23)c1Cl	PINK1 modulator inconclusive, ClpP mod 14µM
CCc1ccc(CN2CCC(n3nccc3NC(=O)C3CCCC3)CC2)cc1	ClpP mod 28µM (no result: Epigenetic derep)
Cc1cc(C)c(CN2CCN(Cc3ccc(C)o3)C(CCO)C2)c(-n2cccn2)c1 (configuration not stated)	Menin-MLL TR inh inconclusive, ClpP mod 25.1µM
O=C1c2ccc3c4c(ccc(c24)C(=O)N1NC(=O)C(F)(F)F)CC3	ClpP mod 35µM
O=C(CCN1C(=O)NC2(CCCC2)C1=O)Nc1ccc(-c2nc3ccccc3s2)cc1	ClpP mod 20µM (no result: MLL CXXC-DNA inh, Menin-MLL FL inh, Menin-MLL TR inh, Epigenetic derep)
O=C(Cc1ccc(Cl)cc1)Nc1ccc(-c2nnc(-c3ccco3)o2)cc1	ClpP mod 31.6µM
COc1ccc(N(CC(=O)NCCSCc2ccccc2C)S(=O)(=O)c2ccccc2)cc1	none (no result: Menin-MLL FL inh, Menin-MLL TR inh, Epigenetic derep)
O=C(CCNS(=O)(=O)c1ccc2[nH]c(=O)oc2c1)Nc1ccccc1	none (no result: Menin-MLL FL inh, Menin-MLL TR inh, Epigenetic derep)
N#Cc1c(N2CCCCC2)nc(N)c2c(N)nc3c(c12)CC(c1ccccc1)O3 (configuration not stated)	ClpP mod 28µM
CC1=C(c2ccc(C)cc2)S(=O)(=O)N(Cc2ccc(C(=O)NCc3cccc(C)c3)cc2)C1=O	none (no result: MLL CXXC-DNA inh, Menin-MLL FL inh, Menin-MLL TR inh)
O=C(Nc1ccc(-c2nnc(-c3ccco3)o2)cc1)C(c1ccccc1)c1ccccc1	ClpP mod 28.2µM
CC1CCCCN1C(=O)CSc1nc(-c2ccccc2)no1 (configuration not stated)	none (no result: MLL CXXC-DNA inh, Menin-MLL FL inh, Menin-MLL TR inh)
COc1cc(/C=C/C(=O)O)cc(S(=O)(=O)NCCCO)c1OC	ClpP mod 28µM
COc1ccc2oc(C(=O)OCC(=O)N3CCCCC3)c(C)c2c1	none (no result: MLL CXXC-DNA inh, Menin-MLL FL inh, Menin-MLL TR inh, ClpP mod, Epigenetic derep)
COc1ccc(OCc2nnc(-c3ccccc3)o2)cc1	none (no result: MLL CXXC-DNA inh, Menin-MLL FL inh, Menin-MLL TR inh)
Cc1ccc(C)c(NC(=O)C(NS(=O)(=O)c2ccc3c(c2)CCC(=O)N3)c2ccccc2)c1 (configuration not stated)	none (no result: MLL CXXC-DNA inh, Menin-MLL FL inh, Menin-MLL TR inh)
O=C(Nc1cccc(C(F)(F)F)c1)c1cc(-c2ccc(Cl)s2)nc2ccccc12	none (no result: MLL CXXC-DNA inh, Menin-MLL FL inh, Menin-MLL TR inh)
CCc1ccccc1N(C)S(=O)(=O)c1ccc2[nH]cc(C(=O)NCCOC)c(=O)c2c1	ClpP mod 28µM (no result: MLL CXXC-DNA inh, Menin-MLL FL inh, Menin-MLL TR inh)
CCC1=Nc2cc(C(=O)NC3CCCC3)ccc2Sc2ccc(Cl)cc21	none (no result: MLL CXXC-DNA inh, Menin-MLL FL inh, Menin-MLL TR inh)
Cc1ccc(NC(=O)C(C)OC(=O)c2ccc(Cl)nc2)cc1S(=O)(=O)N1CCOCC1 (configuration not stated)	ClpP mod 28µM (no result: MLL CXXC-DNA inh, Menin-MLL FL inh, Menin-MLL TR inh, Epigenetic derep)
Cc1ccc(S(=O)(=O)CCC(=O)OCC(=O)N(Cc2ccccc2)C(C)C)cc1	ClpP mod 16µM (no result: MLL CXXC-DNA inh, Menin-MLL FL inh, Menin-MLL TR inh, Epigenetic derep)
CC(NC(=O)C1CCOCC1)c1nnc2n1CCN(Cc1ccc(F)cc1)CC2 (configuration not stated)	none (no result: MLL CXXC-DNA inh, Menin-MLL FL inh, Menin-MLL TR inh, ClpP mod, Epigenetic derep)
Oc1ccc2ccccc2c1CN1CCN(C/C=C/c2ccccc2)CC1	none (no result: ClpP mod, Epigenetic derep)
COC(=O)c1cc(CNC(=O)c2ccc(N(C)C)cc2)cc(NC(=O)c2ccccc2Cl)c1	none (no result: MLL CXXC-DNA inh, Menin-MLL FL inh, Menin-MLL TR inh, ClpP mod, Epigenetic derep)
O=C1C=C(N2CCCCCC2)C(=O)N1c1ccc(Cl)cc1	none (no result: ClpP mod, Epigenetic derep)
O=C(Nc1cc([N+](=O)[O-])c2[nH]c(=O)c3ccccc3c2c1)C(F)(F)F	ClpP mod 32µM (no result: MLL CXXC-DNA inh, Menin-MLL FL inh, Menin-MLL TR inh, Epigenetic derep)
